Compound activity as filed in PubChem BioAssay.
This is a sample that favours compounds with a hit; in the whole collection about 2.7% have one here.
Nrf2 ARE act: qHTS of Nrf2 Activators | 410,000 tested, 0.31% active | AID 624171, 2012 | Potency, µM (titrated, usually from 46.1 µM), most hits filed as activators | AREc32 ARE-luciferase reporter (MCF7-derived line), luminescence, 24 h; also: nearly all actives have a fitted effect of over 65% in size
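Nrf2 activation is followed as ARE-luciferase induction in the AREc32 line after one day of compound treatment; luminescence is read with Steady-Glo.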
A549 tox: Nrf2 qHTS screen for inhibitors: counterscreen for cytotoxicity | A549 ARE-Fluc cells, CellTiter-Fluor viability, 18-24 h | Potency, µM (series often up to 46 µM), most hits filed as inhibitors | 390,000 tested, 0.16% active | AID 504648, 2011
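A549 ARE_Fluc cells in 5% FBS OPTI-MEM were exposed to compounds in concentration-response for 18-24 h at 37 deg C. Viability was read by CellTiter-Fluor fluorescence (Ex 405/Em 525) after 30 min, before the luciferase read.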
Nrf2 inh: Nrf2 qHTS screen for inhibitors | A549 ARE-Fluc reporter, luciferase luminescence, 18-24 h | Potency, µM (series often up to 46 µM), usual class: inhibitors | 360,000 tested, 2.1% active; also: nearly all actives have a fitted effect of over 60% in size
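Cells were seeded and rested 2 h, then exposed to compounds for 18-24 h. CellTiter-Fluor was read first as a viability measure. BugLite was added 15 min before the final luminescent read of ARE-luciferase activity in A549 cells.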
LDHA block: qHTS assay for inhibitors of human lactate dehydrogenase; AID 1347041, 2019; purified LDHA, NADH/diaphorase-resazurin fluorescence; active compounds read low; 480,000 tested, 0.15% active; activity change, % (values are at about 110 or 230 µM); in the data active = activity change below about -30%; inconclusive = mostly about -25% to -30%
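Enzyme activity of human lactate dehydrogenase 5 (2 nM; 0.06 mM NADH, 0.2 mM pyruvate, 5 min, RT) is measured via a resazurin/diaphorase fluorescence readout of residual NADH.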
12-LOX inh: Primary qHTS assay for inhibitors of human arachidonate 12S-lipoxygenase (ALOX12): Round 2; Polyunsaturated fatty acid lipoxygenase ALOX12 (Homo sapiens), P18054; purified 12hLO, xylenol orange hydroperoxide absorbance; Potency, µM (series often up to 108 µM), usual class: inhibitors; 580,000 tested, 1.1% active
Target sequence (P18054 whole entry, looked up): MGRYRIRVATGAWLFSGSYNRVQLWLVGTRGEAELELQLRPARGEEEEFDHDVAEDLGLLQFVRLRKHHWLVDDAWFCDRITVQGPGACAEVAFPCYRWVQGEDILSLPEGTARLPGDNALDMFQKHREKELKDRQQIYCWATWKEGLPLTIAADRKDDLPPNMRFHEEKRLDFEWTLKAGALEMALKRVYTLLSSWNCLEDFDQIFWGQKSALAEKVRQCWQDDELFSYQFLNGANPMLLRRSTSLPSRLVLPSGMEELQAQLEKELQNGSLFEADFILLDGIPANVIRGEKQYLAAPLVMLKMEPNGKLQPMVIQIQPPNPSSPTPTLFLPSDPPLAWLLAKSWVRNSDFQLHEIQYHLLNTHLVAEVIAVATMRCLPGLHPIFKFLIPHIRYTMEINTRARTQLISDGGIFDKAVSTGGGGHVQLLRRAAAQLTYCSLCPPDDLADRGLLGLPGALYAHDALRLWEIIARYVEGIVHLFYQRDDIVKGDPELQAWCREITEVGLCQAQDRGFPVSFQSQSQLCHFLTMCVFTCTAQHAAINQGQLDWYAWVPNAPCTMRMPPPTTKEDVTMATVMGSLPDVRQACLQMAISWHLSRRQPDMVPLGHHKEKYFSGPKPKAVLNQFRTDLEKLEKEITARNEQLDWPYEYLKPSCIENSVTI
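Purified human 12hLO (150 nM final) in 25 mM Hepes, 0.01% Triton X-100, pH 7.0 was preincubated 15 min at room temperature with compound. Then 40 uM arachidonic acid was added, 30 min. Hydroperoxide was read by Fe-XO absorbance ratio 573/405 nm.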
ERG-DNA inh: qHTS for Small Molecule Inhibitors of the ERG Ets/DNA interaction; Transcriptional regulator ERG (Homo sapiens), P11308; fluorescence polarization, His-ERG Ets domain / labelled DNA; Potency, µM (doses to about 76.9 µM), usual class: inhibitors; 370,000 tested, 0.028% active; AID 624246, 2012; active = well fitted inhibition curve with a large enough effect in the polarisation, with a control signal flat; inconclusive = small, poorly fitted or top-dose-only effect, or effect the other way, or a change in a side signal; inactive = no such curve, though single readings can be large or run the other way; the % refers to the polarisation;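 also: polarization taken with two DNA probes labelled with fluorescein and Texas red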
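His-tagged ERG Ets domain (1 uM in the protein solution; 300mM KCl, 50mM Tris-HCl, 1mM EDTA, 1mM DTT, pH 7.5) received compound, then a probe mix of 5 nM fluorescein-DNA and 100nM Texas-615-DNA. Fluorescence polarization was read for both dyes.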
Of the large screens only hits and unclear results are named; the others gave an inactive call. Unless noted, calls follow the shape of the dose curve; as a rule, active = well fitted curve in the direction sought with a large enough effect; inconclusive = small, poorly fitted or top-dose-only effect, or another doubt; inactive = no such curve, though single readings can be large; an effect the other way counts as inactive or inconclusive.

O=C(Nc1ccn(Cc2ccccc2F)n1)c1ccc(COc2ccc(Br)cc2)cc1	A549 tox inconclusive, Nrf2 inh 6.5µM
CC(NC(=O)CSc1nnc(C2CC2)n1C1CC1)c1ccc2c(c1)CCCC2 (stereo not given)	12-LOX inh inconclusive (no result: Nrf2 ARE act, A549 tox, Nrf2 inh, ERG-DNA inh)
Cn1c(=O)[nH]c(=O)c2c1nc(NCCCO)n2Cc1ccccc1	12-LOX inh inconclusive (no result: Nrf2 ARE act, A549 tox, Nrf2 inh, ERG-DNA inh)
Oc1ccc(CCc2n[nH]c(=S)n2-c2ccc(F)cc2)cc1	12-LOX inh 25µM
O=C(Nc1ccc(OC(F)(F)F)cc1)c1ccc2nccnc2c1	A549 tox inconclusive, Nrf2 inh 13µM
CC1Sc2ccc(S(=O)(=O)CCC(=O)N3CCN(c4ccccc4)CC3)cc2NC1=O (stereo not given)	none
COc1ccccc1NC(=O)Cn1nc(C(=O)O)c2ccccc2c1=O	none (no result: Nrf2 ARE act, A549 tox, Nrf2 inh, ERG-DNA inh)
CC1CC(C)CN(C(=O)COC(=O)/C=C/c2ccco2)C1 (stereo not given)	Nrf2 ARE act 14µM
Cc1cccc(C(=O)NC(=S)Nc2ccc(S(=O)(=O)N3CCN(C)CC3)cc2)c1	12-LOX inh inconclusive (no result: Nrf2 inh)
c1ccc2sc(N3CCOCC3)nc2c1	none
CN(C)/C=C/C(=O)c1cnc(-c2ccccn2)s1	Nrf2 inh inconclusive
O=C(Nc1oc2ccccc2c(=O)c1-c1ccc2c(c1)OCO2)c1ccc(F)cc1	none (no result: Nrf2 ARE act, A549 tox, Nrf2 inh, ERG-DNA inh)
COc1ccc(CCNc2oc(-c3ccc(OC)c(OC)c3)nc2C#N)cc1	Nrf2 inh 23µM
CN(Cc1cccc(Cl)c1Cl)C(=O)CCNC(=O)Nc1ccccc1	none (no result: Nrf2 ARE act, A549 tox, Nrf2 inh, ERG-DNA inh)
CCC(=O)Nc1cccc(NC(=S)NC(=O)c2cccc(C)c2)c1	Nrf2 inh inconclusive, 12-LOX inh 35µM
Cc1c(CC(=O)N2CCC(O)(c3ccc(Cl)cc3)CC2)c(=O)oc2cc(O)ccc12	12-LOX inh inconclusive (no result: Nrf2 ARE act, A549 tox, Nrf2 inh, ERG-DNA inh)
CN(C)/C=C/C(=O)c1cnc(-c2cccc(Cl)c2)s1	12-LOX inh 32µM
COc1ccc(C[C@H](N)C(=O)N[C@H]2[C@@H](O)[C@H](n3cnc4c(N(C)C)ncnc43)O[C@@H]2CO)cc1	A549 tox 1.5µM, Nrf2 inh 1.5µM
CCCCCCOc1ccc(C(=O)CCN(C)C)cc1	12-LOX inh 31.6µM (no result: Nrf2 ARE act, A549 tox, Nrf2 inh, ERG-DNA inh)
CCCCn1c(CCC)nc([N+](=O)[O-])c1Sc1ccc(Cl)cn1	Nrf2 ARE act 11.2µM, Nrf2 inh inconclusive
O=Cc1ccc(Sc2ccccc2)o1	12-LOX inh inconclusive (no result: Nrf2 ARE act, A549 tox, Nrf2 inh, ERG-DNA inh)
CCCCOc1cccc(C(=O)N(Cc2ccc(C)o2)c2ccccn2)c1	Nrf2 inh 15µM
Cc1ccc(C)c(CN2C(=O)c3ccccc3S(=O)c3ccc(C(=O)N(C)Cc4ccccc4)cc32)c1 (stereo not given)	Nrf2 inh 21µM, 12-LOX inh inconclusive
O=C(c1c[nH]c2ccccc12)C(Sc1ncc(C(F)(F)F)cc1Cl)c1ccccc1 (stereo not given)	none (no result: Nrf2 ARE act, A549 tox, Nrf2 inh, ERG-DNA inh)
Cc1ccc(S(=O)(=O)N2CCN(C(C)c3nc4ccccc4c(=O)[nH]3)CC2)c(C)c1 (stereo not given)	none (no result: Nrf2 ARE act, A549 tox, Nrf2 inh, ERG-DNA inh)
Cc1ccc(-n2ncc3c(NCc4cccnc4)ncnc32)c(C)c1	Nrf2 inh 9.2µM
O=C(C1CCCCC1)N1CCN(c2ccnc3cc(Cl)ccc23)CC1	Nrf2 inh 21µM
O=C(C1CC1)N1CCN(c2ccnc3cc(Cl)ccc23)CC1	Nrf2 inh inconclusive
COc1ccc(NC(=O)c2cc(-c3ccc(C)o3)nc3ccccc23)cc1OC	Nrf2 ARE act inconclusive, 12-LOX inh inconclusive (no result: Nrf2 inh)
CC(C)CC(=O)NCC12CC3CC(CC(C3)C1)C2	none (no result: Nrf2 ARE act, A549 tox, Nrf2 inh, ERG-DNA inh)
C=CCN(Cc1ccc(OC)cc1)C(=O)Cc1nn(C)c(=O)c2ccccc12	none (no result: Nrf2 ARE act, A549 tox, Nrf2 inh, ERG-DNA inh)
CCNC(=S)N1CCN(C(c2ccccc2)c2ccccc2)CC1	Nrf2 inh 26µM (no result: ERG-DNA inh)
COc1ccc2nc(C)c(C(=O)NC3CCS(=O)(=O)C3)cc2c1 (stereo not given)	none (no result: Nrf2 ARE act, A549 tox, Nrf2 inh, ERG-DNA inh)
COc1cccc(/C=C(/SCC(=O)O)c2nc3ccccc3s2)c1	12-LOX inh inconclusive (no result: Nrf2 ARE act, A549 tox, Nrf2 inh, ERG-DNA inh)
Cc1cccc(C(=O)NC(=S)Nc2ccc(Cc3ccncc3)cc2)c1	Nrf2 inh inconclusive, 12-LOX inh 45µM
CC1(C)CC(N2CCCCC2)=CC(=NCCCN2CCOCC2)C1	12-LOX inh 22µM (no result: Nrf2 ARE act, A549 tox, Nrf2 inh, ERG-DNA inh)
CC1(CCBr)C(=O)N(c2ccccc2)c2ccccc21 (stereo not given)	none
COc1cc(/C=C/c2cc[n+](C)cc2)ccc1OCC(=O)Nc1ccc(Cl)c(Cl)c1	Nrf2 inh inconclusive, 12-LOX inh 50µM
CN(Cc1ccc(-c2ccc(Br)cc2)o1)C(=O)CSc1nnc(C2CC2)n1C1CC1	12-LOX inh inconclusive (no result: Nrf2 ARE act, A549 tox, Nrf2 inh, ERG-DNA inh)
Cc1ccc(S(=O)(=O)/C(C#N)=C/c2c[nH]c3ccccc23)cc1	Nrf2 inh 16µM
CCS(=O)(=O)N1CC2(CN(Cc3ccc4c(c3)OCO4)[C@@H](CO)c3[nH]c4cc(OC)ccc4c32)C1	12-LOX inh 14µM (no result: Nrf2 ARE act, A549 tox, Nrf2 inh, LDHA block, ERG-DNA inh)
CCCc1ccc(-c2cc(C(=O)O)c3ccccc3n2)cc1	12-LOX inh inconclusive (no result: Nrf2 ARE act, A549 tox, Nrf2 inh, ERG-DNA inh)
